System: Vero E6 infected with SARS-CoV-2
Test: inhibition of SARS-CoV-2 cytopathic effect; higher = more antiviral protection, active = above 15
Details: 48 h

Measured: inhibition of SARS-CoV-2 cytopathic effect

CC(C)(C)C#Cc1cc(N(C(=O)[C@H]2CC[C@H](C)CC2)[C@H]2CC[C@@H](O)CC2)c(C(=O)O)s1
inactive: 1 nM 1.62% | 8.33 nM 2.19% | 100 nM -0.17% | 833.33 nM 1.33% | 10000 nM 1.51%

Cc1ccc(NC(=O)c2ccc(CN3CCN(C)CC3)cc2)cc1Nc1nc(-c2cccnc2)cs1 [masitinib]
active: 10000 nM 44.8%
inactive: 1 nM 1.41% | 8.33 nM 0.48% | 100 nM 1.05% | 833.33 nM 1.93%

CC(=O)N(c1onc(C)c1C)S(=O)(=O)c1ccc(N)cc1 [sulfisoxazole-acetyl]
inactive: 1 nM -4.04% | 8.33 nM -3.48% | 100 nM -3.58% | 833.33 nM -0.91% | 10000 nM 0.37%

O=C1CC2(CCCC2)CC(=O)N1CCNC[C@H]1COc2ccccc2O1
inactive: 1 nM -0.99% | 8.33 nM -2.08% | 100 nM -0.87% | 833.33 nM 0.95% | 10000 nM -2.14%

Clc1ccc(C2=CCC[C@H]3CC[C@@H]2N3)cn1
inactive: 1 nM -2.02% | 8.33 nM 2.33% | 100 nM -0.54% | 833.33 nM 0.15% | 10000 nM -1.94%

OC[C@H]1O[C@H](O[C@H]2O[C@H](CO)[C@@H](O)[C@H](O)[C@H]2O)[C@H](O)[C@@H](O)[C@@H]1O [cabaletta]
inactive: 1 nM 1.34% | 8.33 nM 3.4% | 100 nM 5.33% | 833.33 nM 3.33% | 10000 nM 0.76%

Cc1nccn1CC1CCc2c(c3ccccc3n2C)C1=O (stereo not given) [ondansetron]
inactive: 1 nM 3.14% | 8.33 nM 0.05% | 100 nM -1.38% | 833.33 nM -1.32% | 10000 nM 3.44%

Cc1ccc(C23CNCC2C3)cc1 (stereo not given) [bicifadine]
inactive: 1 nM 0.67% | 8.33 nM -0.49% | 100 nM 0.91% | 833.33 nM -1.53% | 10000 nM -0.3%

COCCN1CCN(Cc2ccc(-c3n[nH]c4c3C(=O)c3c(NC(=O)NN5CCOCC5)cccc3-4)cc2)CC1
inactive: 1 nM 0.81% | 8.33 nM -16.4% | 100 nM 0.61% | 833.33 nM 2.47% | 10000 nM 9%

C[C@]12CCC(=O)C=C1C=C[C@@H]1[C@@H]2CC[C@@]2(C)[C@H]1CC[C@@]2(O)CCC(=O)O [potassium-canrenoate]
inactive: 1 nM -4.66% | 8.33 nM -2.95% | 100 nM 2.67% | 833.33 nM 3.81% | 10000 nM 0.36%

CCCCCCN(CCCCCC)C(=O)Cc1c(-c2ccc(F)cc2)[nH]c2ccccc12
inactive: 1 nM 5.1% | 8.33 nM 3.61% | 100 nM 3.88% | 833.33 nM 0.72% | 10000 nM -4.49%

CN1CCC(=C2c3ccccc3CCc3sccc32)CC1 [pizotifen]
inactive: 1 nM 2.55% | 8.33 nM -0.27% | 100 nM 0.72% | 833.33 nM 1.5% | 10000 nM -3.38%

COc1nccc(-c2c(-c3ccc(F)cc3)ncn2C2CCNCC2)n1
inactive: 1 nM -7.74% | 8.33 nM 0.83% | 100 nM -2.49% | 833.33 nM -2.73% | 10000 nM 7.05%

COC1=C[C@@H]2[C@@H]3Cc4ccc(OC)c(O)c4[C@]2(CCN3C)CC1=O [sinomenine]
inactive: 1 nM -1.85% | 8.33 nM 0.19% | 100 nM -1.8% | 833.33 nM 2.51% | 10000 nM 0.68%

CCOc1cc(N2CCC(O)CC2)ccc1Nc1ncc2c(n1)N(C)c1ccccc1C(=O)N2C
inactive: 1 nM 1.68% | 8.33 nM 1.49% | 100 nM 1.28% | 833.33 nM -1.36% | 10000 nM -1.31%

c1cn2cc(-c3ccc4cn[nH]c4c3)nc(Nc3ccc(N4CCOCC4)cc3)c2n1
inactive: 1 nM -4.37% | 8.33 nM -3.35% | 100 nM -4.69% | 833.33 nM 0.03% | 10000 nM -4.57%

O=C(c1c2ccccc2cc2ccccc12)N1CCC(N2CCC[C@@H](C(=O)N3CCOCC3)C2)CC1
inactive: 1 nM -1.36% | 8.33 nM -0.08% | 100 nM -0.31% | 833.33 nM -1.35% | 10000 nM -6.08%

CC(C)n1nc(-c2cc3cc(O)ccc3[nH]2)c2c(N)ncnc21
inactive: 1 nM 1.52% | 8.33 nM 2.09% | 100 nM 1.4% | 833.33 nM 2.07% | 10000 nM -1.69%

NC(=O)Nc1sc(-c2ccc(F)cc2)cc1C(N)=O
inactive: 1 nM 1.14% | 8.33 nM -0.06% | 100 nM -0.35% | 833.33 nM -3.05% | 10000 nM -0.22%
